TexasRed fluor: Texas Red fluorescence interference in TRb-SRC2 counter-screen; 280,000 compounds, 0.29% hits; AID 1479; TRb/SRC2 Texas Red total fluorescence interference; Potency, µM (highest dose often 106 µM), for inactives: at the top dose fluorescence change, negative = quenching; active = well fitted curve in either direction with a large enough effect; inconclusive = small, poorly fitted or top-dose-only effect
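Flags fluorescent or light-absorbing compounds by total fluorescence, S + 2P, at 555 nm excitation and 632 nm emission. Mixture: 20 nM Texas Red SRC2 peptide, 0.6 uM human TRb LBD, 1 uM T3, 5% DMSO; compound exposure 5 h at ambient temperature.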
Tau FP inhib: blocks human tau fibril formation measured by polarization | K18 P301L tau heparin fibrillization, Alexa594 FP, 6 h | Potency, µM (titrated, usually from 57.7 µM), inactives show at the highest dose activity, negative = inhibition, most hits filed as inhibitors | 280,000 compounds, 0.39% hits; also: nearly all actives have a fitted effect of over 55% in size
Target sequence (P10636 561-689 P618L limits assumed): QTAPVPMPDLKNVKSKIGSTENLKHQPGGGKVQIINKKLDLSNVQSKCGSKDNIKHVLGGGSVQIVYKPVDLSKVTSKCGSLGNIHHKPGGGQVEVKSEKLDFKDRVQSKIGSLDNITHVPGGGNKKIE
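Human tau K18 […] P301L fragment, 15 uM unlabeled plus 0.24 uM Alexa 594-labeled tau (final), with compound and 20 uM heparin in 100 mM sodium acetate pH 7; 6 hr at 37 C, then Alexa 594 FP read.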
JMJD2E inh: blocks human JMJD2E demethylase activity; AID 2147; Potency, µM (titrated, usually from 57.1 µM), without a hit: top-dose activity change, negative = inhibition, actives largely listed as inhibitors; B2RXH2; JMJD2E catalytic domain, FDH-coupled NADH fluorescence (FDH is formaldehyde dehydrogenase); 230,000 compounds, 1.6% hits; active = well fitted inhibition curve with a large enough effect, not every such curve was filed as active; inconclusive = small, poorly fitted or top-dose-only effect, or another doubt; inactive = no such curve, though single readings can be large or run the other way;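 also: 0% = wells with enzyme and -100% = buffer wells without enzyme; nearly all actives have a fitted effect of over 50% in size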
TRb-SRC2 inh: TRbeta-SRC2 interaction inhibition. P10828. TRbeta-SRC2 peptide binding, fluorescence polarization; receptor liganded with 1 µM T3. Potency, µM (doses to about 106 µM), inactives show at the top dose activity change, negative = inhibition, actives largely listed as inhibitors. 280,000 compounds, 0.065% hits. AID 1469;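 also: plate controls were bound peptide for no effect and peptide without receptor for full effect; nearly all actives have a fitted effect of over 50% in size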
Target sequence (P10828 whole entry, looked up): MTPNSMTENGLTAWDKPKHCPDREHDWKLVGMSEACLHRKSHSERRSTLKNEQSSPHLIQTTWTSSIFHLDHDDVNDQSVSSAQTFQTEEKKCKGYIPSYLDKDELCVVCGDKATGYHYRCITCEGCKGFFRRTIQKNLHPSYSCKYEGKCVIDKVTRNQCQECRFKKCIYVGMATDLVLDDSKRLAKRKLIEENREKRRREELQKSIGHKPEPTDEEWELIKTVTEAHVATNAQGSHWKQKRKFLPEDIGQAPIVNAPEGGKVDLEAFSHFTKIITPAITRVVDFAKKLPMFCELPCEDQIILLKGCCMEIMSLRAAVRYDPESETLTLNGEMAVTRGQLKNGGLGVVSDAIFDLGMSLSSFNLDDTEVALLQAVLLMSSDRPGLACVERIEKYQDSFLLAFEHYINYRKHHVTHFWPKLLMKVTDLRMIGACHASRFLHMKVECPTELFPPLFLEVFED
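Polarization signal, normalized between peptide-alone and full complex controls, measured compound effects on T3-liganded human TRb LBD (0.6 uM) binding 20 nM Texas Red SRC2 peptide after 5 hr.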
Tau ThT inhib: blocks human tau fibril formation measured by thioflavin T; recombinant tau K18 P301L, heparin-induced fibrillization, ThT fluorescence; AID 1460; 270,000 compounds, 2.1% hits; Potency, µM (titrated, usually from 57.4 µM), without a hit: top-dose activity, negative = inhibition, most hits filed as inhibitors; also: nearly all actives have a fitted effect of over 55% in size
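K18 P301L tau (15 uM + 0.24 uM Alexa 594-tagged), heparin 20 uM, NaOAc pH 7, 6 h 37 C; ThT 30 uM, 1 h RT, ex 450/em 510 nm.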
Tau fluor counter: counter-screen for tau fibril formation inhibitors | tau K18 P301L (four-repeat tau fragment) Alexa594 fluorescence, heparin fibrillization | Potency, µM (highest dose often 57.7 µM), inactives show top-dose activity change, negative = decrease | 280,000 compounds, 0.93% hits; also: nearly all actives have a fitted effect of over 55% in size
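Human K18 P301L tau (15 uM unlabeled plus 0.24 uM Alexa 594-labeled, final) in 100 mM sodium acetate pH 7 was mixed with compound and 20 uM heparin and incubated 6 hr at 37 C.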
* = called active by the depositor; ? = inconclusive; · = not tested or not shown; ! = a repeat was not active; [ ] = remark or other dose. This is a sample that favours compounds with a hit; in the whole collection about 3.5% have one here. Unless noted, calls follow the shape of the dose curve; as a rule, active = well fitted curve in the direction sought with a large enough effect; inconclusive = small, poorly fitted or top-dose-only effect, or another doubt; inactive = no such curve, though single readings can be large; an effect the other way counts as inactive or inconclusive. Unless noted, % is scaled to controls: 0 for no effect and ±100 for the full control effect; potency is read from the fitted curve at half-maximal effect.

SMILES	TexasRed fluor	Tau FP inhib	JMJD2E inh	TRb-SRC2 inh	Tau ThT inhib	Tau fluor counter
CCOC(=O)c1c(-c2ccccc2)oc2ccc(NS(=O)(=O)c3ccc(C)cc3)cc12	40µM*[quencher]	?	·	-12%	-1%	?
Cc1cc(C)c2c(CC(=O)Nc3ccc(S(=O)(=O)N4CCCC(C)C4)cc3)coc2c1 (stereo unspecified)	3%	14µM*	·	-4%	12%	?
O=C(Nc1ccc2nc(SCC(=O)N3CCOCC3)sc2c1)c1cccc(Br)c1	1%	-14%	·	1%	3%	?
O=C1c2[nH]nc(-c3ccc(Br)cc3)c2C(c2cccc(O)c2)N1c1ccc(Cl)cc1 (stereo unspecified)	1%	13µM*	·	1%	10%	?
Cc1cc(N2CCCCC2)nc2ccc(NC(=O)/C=C/c3ccccc3OC(C)C)cc12	-3%	13%	·	-5%	?	7.1µM*[quencher]
CCOc1ccc(C2C3=C(CCCC3=O)Nc3ccc4ncccc4c32)cc1 (stereo unspecified)	-3%	13%	?	-12%	·	?
Cn1c2c(c(=O)n(C)c1=O)C1(C(=O)Nc3ccccc31)C(C#N)=C(N)O2 (stereo unspecified)	-1%	?	-5%	0%	14µM*	-23%
CCOc1ccccc1Nc1nc(-c2sc(C)nc2C)cs1	-3%[53 µM]	5%	?	7%[53 µM]	?	?
CCCc1c(OCCCOc2ccc(OCC(=O)O)cc2)ccc(CC=O)c1O	-1%	-5%	6%	1%	?	4%
CCOC(=O)c1ccc(NC(=O)c2c(NC(C)=O)sc3c2CCC(C)C3)cc1 (stereo unspecified)	-4%	-6%	·	-4%	?	-26%
CCN(CC(=O)Nc1cc(Cl)ccc1C)C(=O)COc1ccccc1F	-2%	-2%	-7%	-1%	-1%	-4%
O=C(CCCSc1nc2ccccc2[nH]1)N1CCN(c2ccc([N+](=O)[O-])cc2)CC1	-4%	-6%	-5%	-12%	0.79µM*	-19%
CCOC(=O)C1CCN(C(=O)NC23CC4CC(CC(C4)C2)C3)CC1	-2%	3%	2%	-3%	-13%	-8%
CCC(=O)n1nc(NCc2ccc(OC)c(OC)c2)nc1NCc1ccc(OC)c(OC)c1	-4%	5%	6%	-4%	-10%	-11%
O=C(CSc1nc2ccccc2s1)NNC(=O)Nc1ccc(Cl)c(Cl)c1	-1%	20µM*	4%	2%	-17%	?
O=C(O)c1ccc(-n2c(O)c(C=C3N=c4ccccc4=N3)sc2=S)cc1	-2%	4%	2%	-2%	18µM*	?
O=C(N/N=C/c1ccc(-c2cccc([N+](=O)[O-])c2)o1)c1ccccc1O	-1%	7%	5%	0%	8.9µM*	?
CN(C)c1ccc(/C=C/C(=O)c2cccnc2)cc1	-2%	4%	-4%	4%	5µM*	?
O=C(Nc1cc(Sc2ccccn2)cc([N+](=O)[O-])c1)c1ccc(Cl)cc1	-1%	-9%	0%	6%	-14%	10µM*[quencher]
Cc1ccc2nc(/C(C#N)=C/c3cccc(Br)c3)[nH]c2c1	1%	-4%	·	1%	5µM*	?
O=C(CCSCCC(=O)NCc1ccco1)NCc1ccco1	-3%	?	?	-17%	14µM*	-21%
COC(=O)N/N=C/c1cc(C)n(-c2ccc(Br)cc2)c1C	-3%	8%	25µM*	3%	-22%	-22%
CCOc1cc(CNc2ccc(O)cc2)cc(Br)c1OCc1ccccc1	8%[11.2 µM]	-1%	·	2%[11.2 µM]	?	8.9µM*[quencher]
NS(=O)(=O)c1ccc(CNC(=S)Nc2ccc(Cl)c(Cl)c2)cc1	-1%	?	-10%	-2%	0%	?
CC(=O)c1cc(F)c(N2CCN(c3ccc([N+](=O)[O-])cc3F)CC2)cc1C	1%	-4%	4%	?	?	-13%
SMILES	TexasRed fluor	Tau FP inhib	JMJD2E inh	TRb-SRC2 inh	Tau ThT inhib	Tau fluor counter
COc1ccc(/C=N/NC(=O)c2cccnc2)cc1CN1CCCc2ccccc21	-2%	8%	-22%	0%	?	13µM*[quencher]
COC(=O)CCCC1=CC2=CC(=O)C(C)(OC(=O)c3cccs3)C(=O)C2=CN1Cc1ccc2c(c1)OCO2 (stereo unspecified)	-15%[11.2 µM]	?	?	1%[11.2 µM]	13µM*!	-8%[11.6 µM]
CC(=O)c1ccc(-n2nncc2-c2ccc([N+](=O)[O-])cc2)cc1	3%	-2%	-1%	2%	2%	-1%
COc1cc(O)c2c(c1)oc(=O)c1c3cc(O)c(O)cc3oc21	35µM*[quencher]	·	·	?	·	·
O=S(=O)(Cc1ccccc1)N1CCCc2ccccc21	-3%	0%	8%	-6%	-11%	-14%
N#C/C(=C\c1ccc(-c2ccc([N+](=O)[O-])cc2)o1)C(=O)Nc1nc(-c2cccs2)cs1	?	7%	1%	20%	2.2µM*	?
Cc1ccc(C(=O)/C=C/c2ccc(-c3ccccc3[N+](=O)[O-])o2)cc1	-3%	-4%	-19%	-16%	8.9µM*	?
c1ccc2nc3c(nc2c1)c1ccccc1n3CCN1CCOCC1	-6%	-20%	1%	2%	-16%	-12%
CCS(=O)(=O)N1CCN(c2ccccn2)CC1	-2%	?	?	-3%	?	-15%
O=C1[C@@H]2C(c3cccnc3)=NO[C@@H]2C(=O)N1c1ccc(Br)cc1	-1%	3%	0%	7%	2%	6%
COc1ccccc1NS(=O)(=O)c1cc(NC(=O)c2ccc(Cl)nc2)ccc1Cl	-2%	25µM*	?	-6%	15%	22µM*[quencher]
CCC(C)c1ccc(OCC(=O)Nc2cccc3ccc(C)nc23)cc1 (stereo unspecified)	-5%	3%	·	-8%	-6%	-17%
COc1cccc(CNC(=O)C2CCCN(c3ncnc4onc(-c5ccc(F)cc5)c34)C2)c1 (stereo unspecified)	0%	-5%	·	-2%	-10%	-22%
CCc1ccc(NC(=O)Cn2c(=O)n(Cc3ccccc3)c(=O)c3oc4ccccc4c32)cc1	-1%	?	·	5%	?	-14%
CC(=O)c1ccc(NC(=O)CSc2nnc(-c3ccco3)c(-c3ccco3)n2)cc1	0%	8.9µM*	16µM*	-4%	4µM*	?
O=C1C=C(Nc2ccccc2O)c2ccccc2C1=O	-6%	-11%	?	?	?	?
N#C/C(=C\c1ccc(O)c([N+](=O)[O-])c1)C(=O)NCc1ccccc1	-6%	9%	-1%	0%	16µM*	-9%
CCCCOc1ccc(C(=O)N2CCN(CCc3ccncc3)CC2)cc1	6.3µM*[quencher]	-9%	·	-11%	1%	1%
O=C(CSc1nnc(NC(=O)C2CCC2)s1)Nc1ccc(N2CCOCC2)cc1	-5%	6%	2%	-5%	6.3µM*	-29%

Assay outcomes: PubChem, National Center for Advancing Translational Sciences (NCATS)
